# According to PubChem BioAssay:
# Results filed as inconclusive are left out. Calls of active or inactive are those of the source. Unless noted, cut-off not given; nearly all actives show AC50 up to about 26 µM.
# How the values were obtained:
# [1] = growth inhibition of DIPG glioma cells, dose response, cell-based, SU-DIPG-XVII, MIPE5.0, CellTiter-Glo, qHTS (AID 1347060); settings: SU-DIPG-XVII viability, CellTiter-Glo ATP luminescence;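 further: cells exposed to compound for 48 hours before viability readout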
# [2] = growth inhibition of DIPG glioma cells, dose response, cell-based, SU-DIPG-XIII, MIPE4.0, CellTiter-Glo, qHTS (AID 1347061; cut-off not given, nearly all actives have AC50 up to about 37 µM;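 further: cells exposed to compound for 48 hours before readout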); settings: SU-DIPG-XIII viability, CellTiter-Glo ATP luminescence
# [3] = growth inhibition of DIPG glioma cells, dose response, cell-based, JHH-DIPG-1, MIPE4.0, CellTiter-Glo, qHTS (AID 1347062; cut-off not given, nearly all actives have AC50 up to about 27 µM;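 further: cells exposed to compound for two days before readout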); settings: JHH-DIPG-1 viability, CellTiter-Glo ATP luminescence
# [4] = growth inhibition of DIPG glioma cells, dose response, cell-based, SU-DIPG-IV, MIPE4.0, CellTiter-Glo, qHTS (AID 1347063; cut-off not given, nearly all actives have AC50 up to about 30 µM;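 further: compound exposure lasted 48 hours before the viability readout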); settings: SU-DIPG-IV viability, CellTiter-Glo ATP luminescence
# [5] = viability loss in pontine glioma line – cell-based, SU-DIPG-XXV, MIPE5.0, CellTiter-Glo, qHTS, dose response (AID 1347065); settings: CellTiter-Glo ATP luminescence;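 further: cells exposed to compound for 48 hours before ATP readout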
# [6] = SU-DIPG-VI glioma cell viability, MIPE4.0 library, CellTiter-Glo luminescence, qHTS (AID 1347066; cut-off not given, nearly all actives have AC50 up to about 30 µM;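 further: cells exposed to compound for 48 hours before readout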); settings: CellTiter-Glo ATP luminescence
# [7] = JHH-DIPG-1 glioma cell viability, MIPE5.0 library, CellTiter-Glo luminescence, qHTS (AID 1347067); settings: JHH-DIPG-1 glioma viability, CellTiter-Glo ATP luminescence;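 further: cells exposed to compound for 48 hours before readout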
# [8] = SU-DIPG-XXV glioma cell viability, MIPE5.0 library, qHTS (AID 1347068; cut-off not given, nearly all actives have IC50 up to about 30 µM;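 on IC50: cells exposed to compound for 48 hours before viability readout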)
# [9] = modifiers of HSF1 nuclear foci, imaging, Selleck Cancer Library (AID 1347162; in the data active means plate-normalised HSF1 focus index below about 0.46); settings: human cells, at 10 µM; SSMD: measured here: HSF1 foci SSMD mean; cell count: measured here: cell number; plate-normalised HSF1 focus index: stronger effect = lower value
# [10] = LFS_MB_P medulloblastoma growth inhibition, cell-based, chromothripsis tumors, cisplatin or BGB combos (AID 1671449; in the data active means inhibition above about 80%;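 further: cells exposed for 96 hours; 0% = vehicle DMSO and 100% = killing by high DMSO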); settings: LFS_MB_P medulloblastoma cells
# [11] = HDN33 neuroblastoma growth inhibition, cell-based, chromothripsis tumors, cisplatin or BGB combos (AID 1671450; in the data active means inhibition above about 80%;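 further: cells exposed to compound for four days; 0% = vehicle DMSO and 100% = cell killing by high DMSO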); settings: HDN33 neuroblastoma cells, stronger effect = higher value
# [12] = ICB984 medulloblastoma cell growth inhibition, synergistic combos for chromothripsis tumors, cisplatin or BGB combos (AID 1671451; call rule not given here;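 further: cells exposed for 96 hours before readout; 0% = vehicle DMSO and 100% = killing by high DMSO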); settings: ICB984 medulloblastoma cells, drug combinations, stronger effect = higher value
# [13] = HTB85 osteosarcoma cell growth inhibition, synergistic combos for chromothripsis tumors, BGB or cisplatin IC20 combos (AID 1671453; in the data active means inhibition above about 80%;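 further: cells exposed for 96 hours before readout; 0% = vehicle DMSO and 100% = high DMSO killing control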); settings: HTB85 osteosarcoma cells, drug combinations, stronger effect = higher value
# [14] = MDA-MB-436 breast carcinoma cell growth inhibition, synergistic combos for chromothripsis tumors, BGB or cisplatin combos (AID 1671458; call rule not given here;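 further: cells exposed for 96 hours; 0% = vehicle DMSO and 100% = killing by high DMSO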); settings: MDA-MB-436 breast carcinoma growth inhibition, drug combinations, stronger effect = higher value
# [15] = growth inhibition of BT084 medulloblastoma cells, cell-based, ICGC_MB145, cisplatin and BGB IC40 combos (AID 1671461; in the data active means inhibition above about 80%;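 further: cells exposed to drugs for 96 hours; 0% = vehicle DMSO and 100% = high DMSO full killing control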); settings: drug combinations, stronger effect = higher value
# [16] = growth inhibition of RCMB18 medulloblastoma cells, cell-based, cisplatin and BGB IC40 combos (AID 1671462; in the data active means inhibition above about 80%;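 further: cells exposed to compound for four days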); settings: stronger effect = higher value
# [17] = sensitizers of A549 cells to miR-34 induction, primary screen, imaging, A549 dox-inducible miR-34, nuclei and caspase counts (AID 1347080;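 active means compounds whose cell count with miR-34 switched on is under 0.7 times the count with it off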); settings: A549 miR-34 inducible, Hoechst nuclei count, 48 h
# [18] = survival rescue of mitochondrial mutant cells in low glucose, primary screen, MELAS cybrids, Rieske KO mouse fibroblasts, CellTiter-Glo (AID 1508586;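 active means mean z-score across replicates of 1.96 or higher in either the MELAS or the Rieske mutant cell line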;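 further: z relative to plate mean and SD of compound and empty wells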)
# [19] = stronger effect = lower value, cell number ratio, induced over uninduced
# [20] = measured here: relative caspase fold change +Dox/-Dox
# [21] = measured here: total cells with miR-34 induction, stronger effect = lower value
# [22] = measured here: total cells without miR-34 induction
# [23] = MELAS cybrid survival, CellTiter-Glo 48 h, stronger effect = higher value
# [24] = Rieske KO mouse fibroblast survival, CellTiter-Glo 72 h
structure (smiles),measurement,setting,value
Cc1ccc([N+](=O)[O-])cc1S(=O)(=O)N(C)/N=C/c1cnc2ccc(Br)cn12,AC50,[1],0.132 µM (active)
same,AC50,[2],0.0209 µM (active)
same,AC50,[3],0.0332 µM (active)
same,AC50,[4],0.0235 µM (active)
same,AC50,[5],0.118 µM (active)
same,AC50,[6],0.132 µM (active)
same,AC50,[7],0.166 µM (active)
same,IC50,[8],0.235 µM (active)
same,SSMD,[9],7.37
same,cell count,[9],7410
same,plate-normalised HSF1 focus index,[9],1.46 (inactive)
same,inhibition,"[10]; at 0.5 µM, stronger effect = higher value",-21.6% (inactive)
same,inhibition,"[10]; measured here: combination with BGB IC20, at 0.005 µM",-7.86%
same,inhibition,"[10]; measured here: combination with BGB IC40, at 0.005 µM",-33.9%
same,inhibition,"[10]; measured here: combination with BGB IC40, at 0.05 µM",-17.7%
same,inhibition,"[10]; measured here: combination with cisplatin, at 0.5 µM, stronger effect = higher value",-8.16%
same,inhibition,"[10]; measured here: combination with cisplatin, at 5 µM, stronger effect = higher value",118%
same,inhibition,"[11]; BGB combo, at 5 µM",98.8%
same,inhibition,[11]; at 0.5 µM,82.5% (active)
same,inhibition,"[11]; cisplatin combo, at 5 µM",99.4%
same,inhibition,"[11]; measured here: with BGB IC20 combination, at 0.5 µM",82.3%
same,inhibition,"[11]; measured here: with cisplatin IC20 combination, at 0.5 µM",89%
same,inhibition,"[11]; single agent, at 5 µM",99.6%
same,inhibition,"[12]; BGB IC20 combo, at 0.005 µM",93.2%
same,inhibition,"[12]; BGB IC40 combo, at 0.005 µM",89.9%
same,inhibition,"[12]; BGB IC40 combo, at 0.05 µM",99.2%
same,inhibition,[12]; at 0.5 µM,-28.7% (inactive)
same,inhibition,"[12]; cisplatin combo, at 0.05 µM",99.2%
same,inhibition,"[12]; cisplatin combo, at 0.5 µM",-32.2%
same,inhibition,"[12]; cisplatin combo, at 5 µM",-58%
same,inhibition,"[12]; measured here: 5 uM single agent, at 5 µM",-16.2%
same,inhibition,[13]; at 0.5 µM,84.8% (active)
same,inhibition,"[13]; measured here: with BGB IC20, at 0.5 µM",92.6%
same,inhibition,"[13]; measured here: with BGB IC20, at 5 µM",100%
same,inhibition,"[13]; measured here: with cisplatin IC20, at 0.5 µM",90.8%
same,inhibition,"[13]; measured here: with cisplatin IC20, at 5 µM",99.6%
same,inhibition,"[13]; single agent, at 5 µM",99.9%
same,inhibition,[14]; at 0.5 µM,77.8% (inactive)
same,inhibition,"[14]; measured here: BGB combination, at 0.5 µM",73.3%
same,inhibition,"[14]; measured here: BGB combination, at 5 µM",54%
same,inhibition,"[14]; measured here: cisplatin combination, at 0.5 µM",77.3%
same,inhibition,"[14]; measured here: cisplatin combination, at 5 µM",74.2%
same,inhibition,[15]; at 0.5 µM,17.8% (inactive)
same,inhibition,"[15]; cisplatin combination, at 0.5 µM",8.05%
same,inhibition,"[15]; cisplatin combination, at 5 µM",-42.9%
same,inhibition,"[15]; measured here: BGB IC40 combination 0.05 uM, at 0.05 µM",16.7%
same,inhibition,"[15]; single agent, at 5 µM",-25%
same,inhibition,[16]; at 0.5 µM,68.3% (inactive)
same,inhibition,"[16]; cisplatin combo, at 5 µM",59.8%
same,inhibition,"[16]; measured here: BGB IC40 combination, at 0.05 µM",-12.7%
same,inhibition,"[16]; measured here: combination with cisplatin, at 0.5 µM",58.3%
same,inhibition,"[16]; single agent, at 5 µM",76.8%
CC(C)n1cnc2c(NCCc3ccc(O)cc3)nc(-c3csc4ccccc34)nc21,AC50,[1],18.6 µM (active)
same,AC50,[2],7.43 µM (active)
same,AC50,[3],18.7 µM (active)
same,AC50,[4],10.5 µM (active)
same,AC50,[5],18.6 µM (active)
same,AC50,[6],20.9 µM (active)
same,AC50,[7],13.2 µM (active)
same,outcome,[8],inactive
same,fold change,[17]; [19],0.908 (inactive)
same,fold change,[17]; [20],0.471
same,cell count,[17]; [21],6480
same,cell count,[17]; [22],7140
same,z-score,[18]; [23],-0.0908 (inactive)
same,z-score,[18]; [24],0.499
O=C(Nc1cccc(Nc2ncc(Br)c(NCCc3cnc[nH]3)n2)c1)N1CCCC1,AC50,[1],4.17 µM (active)
same,AC50,[2],16.6 µM (active)
same,AC50,[3],16.6 µM (active)
same,AC50,[4],16.6 µM (active)
same,AC50,[5],1.66 µM (active)
same,AC50,[6],14.8 µM (active)
same,AC50,[7],3.72 µM (active)
same,outcome,[8],inactive
same,fold change,[17]; [19],0.952 (inactive)
same,fold change,[17]; [20],0.914
same,cell count,[17]; [21],2420
same,cell count,[17]; [22],2540
same,z-score,[18]; [23],-0.631 (inactive)
same,z-score,[18]; [24],0.495
